Holding throughout (test): DAPPL (digital affinity profiling via proximity ligation, sequencing); 10 mM Tris-HCl pH 7.5, 50 mM NaCl, 1 mM DTT, 4% glycerol, room temperature, 30 min; GST-TFs on glutathione beads, 16-mer random dsDNA library, 0.1% formaldehyde crosslink after washing; high values mean tight binding
One test deals with T1, FLI1 (Homo sapiens, UniProt Q01543 1-452).
T1 sequence: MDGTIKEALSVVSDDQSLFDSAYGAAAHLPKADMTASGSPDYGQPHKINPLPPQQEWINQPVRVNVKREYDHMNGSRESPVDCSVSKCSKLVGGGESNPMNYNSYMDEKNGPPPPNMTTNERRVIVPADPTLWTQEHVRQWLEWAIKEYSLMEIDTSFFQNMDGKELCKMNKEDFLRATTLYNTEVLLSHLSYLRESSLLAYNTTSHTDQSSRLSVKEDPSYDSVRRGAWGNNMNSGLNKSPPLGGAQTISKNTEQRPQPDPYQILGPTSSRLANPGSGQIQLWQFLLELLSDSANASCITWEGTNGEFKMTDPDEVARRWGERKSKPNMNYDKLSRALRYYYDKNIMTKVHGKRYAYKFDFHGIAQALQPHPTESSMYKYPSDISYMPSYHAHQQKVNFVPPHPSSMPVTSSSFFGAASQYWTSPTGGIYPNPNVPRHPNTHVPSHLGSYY
To be noted: protein: recombinant; tags: N-terminal GST; dsDNA, one strand shown. The method, boiled down:
(§1)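 Sequencing on an Illumina NextSeq500 followed washing, crosslinking with 0.1% formaldehyde, proximity ligation (BsaI/T4 ligase, 1 h, 37 °C) and PCR amplification of pools that had been incubated for 30 min at room temperature with 200 nmole of a random double-stranded 16-mer DNA library in Tris/NaCl/DTT/glycerol buffer. Each pool held DNA-barcoded human transcription factors, expressed in yeast as GST fusions and captured on glutathione beads, plus a tag-only sample. Binding signal is a hexamer's read frequency for a factor divided by its frequency in the tag-only sample.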

The next test addresses T2, ELK1 (Homo sapiens, UniProt P19419 1-428).
T2 sequence: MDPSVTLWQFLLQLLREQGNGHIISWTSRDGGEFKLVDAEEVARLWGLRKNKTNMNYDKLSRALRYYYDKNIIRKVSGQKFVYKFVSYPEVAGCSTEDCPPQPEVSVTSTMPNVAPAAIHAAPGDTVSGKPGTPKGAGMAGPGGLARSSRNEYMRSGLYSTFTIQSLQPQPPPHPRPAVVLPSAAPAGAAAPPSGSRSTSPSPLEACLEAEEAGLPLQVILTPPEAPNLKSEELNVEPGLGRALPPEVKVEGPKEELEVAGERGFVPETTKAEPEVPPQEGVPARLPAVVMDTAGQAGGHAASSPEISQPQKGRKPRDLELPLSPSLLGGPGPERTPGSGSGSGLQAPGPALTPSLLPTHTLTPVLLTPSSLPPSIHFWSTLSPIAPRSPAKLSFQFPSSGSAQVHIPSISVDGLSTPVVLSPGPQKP
The conditions noted are these: protein: recombinant; tags: N-terminal GST; dsDNA, one strand shown. The method, boiled down:
as §1

The target of another test is T3, GABPA (Homo sapiens, UniProt Q06546 1-454).
T3 sequence: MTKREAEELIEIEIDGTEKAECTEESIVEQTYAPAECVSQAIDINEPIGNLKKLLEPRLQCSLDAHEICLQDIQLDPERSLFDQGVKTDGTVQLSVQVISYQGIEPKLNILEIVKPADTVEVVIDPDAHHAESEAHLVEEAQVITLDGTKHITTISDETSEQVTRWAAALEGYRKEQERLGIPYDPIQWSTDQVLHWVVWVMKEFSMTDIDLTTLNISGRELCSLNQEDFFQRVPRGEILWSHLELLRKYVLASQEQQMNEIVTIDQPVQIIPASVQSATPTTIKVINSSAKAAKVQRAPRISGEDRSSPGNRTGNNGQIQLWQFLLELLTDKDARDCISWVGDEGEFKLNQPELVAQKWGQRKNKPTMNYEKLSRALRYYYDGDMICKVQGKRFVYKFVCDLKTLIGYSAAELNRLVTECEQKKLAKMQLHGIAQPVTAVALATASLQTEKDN
To be noted: protein: recombinant; tags: N-terminal GST; dsDNA, one strand shown. The essentials:
as §1

The target of a further test is T4, ERG (Homo sapiens, UniProt P11308 1-479).
T4 sequence: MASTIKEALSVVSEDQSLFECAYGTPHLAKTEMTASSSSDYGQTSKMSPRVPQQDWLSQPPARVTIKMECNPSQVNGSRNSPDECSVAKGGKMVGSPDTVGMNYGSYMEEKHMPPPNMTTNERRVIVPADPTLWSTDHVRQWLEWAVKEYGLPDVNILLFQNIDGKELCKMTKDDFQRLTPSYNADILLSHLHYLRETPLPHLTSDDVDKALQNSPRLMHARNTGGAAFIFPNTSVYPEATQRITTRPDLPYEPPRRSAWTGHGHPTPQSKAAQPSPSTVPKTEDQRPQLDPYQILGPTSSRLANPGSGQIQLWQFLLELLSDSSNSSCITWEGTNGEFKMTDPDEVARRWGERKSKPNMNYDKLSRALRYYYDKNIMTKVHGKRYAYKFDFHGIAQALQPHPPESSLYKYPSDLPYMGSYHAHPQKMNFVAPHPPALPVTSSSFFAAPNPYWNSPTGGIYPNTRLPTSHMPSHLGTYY
To be noted: protein: recombinant; tags: N-terminal GST; dsDNA, one strand shown. The method, boiled down:
as §1

Another test addresses ELF1 (Homo sapiens, UniProt P32519 1-619). To be noted: protein: recombinant; tags: N-terminal GST; dsDNA, one strand shown. The method, boiled down:
as §1

In a further test the target is T5, EHF (Homo sapiens, UniProt Q9NZC4 1-300).
T5 sequence: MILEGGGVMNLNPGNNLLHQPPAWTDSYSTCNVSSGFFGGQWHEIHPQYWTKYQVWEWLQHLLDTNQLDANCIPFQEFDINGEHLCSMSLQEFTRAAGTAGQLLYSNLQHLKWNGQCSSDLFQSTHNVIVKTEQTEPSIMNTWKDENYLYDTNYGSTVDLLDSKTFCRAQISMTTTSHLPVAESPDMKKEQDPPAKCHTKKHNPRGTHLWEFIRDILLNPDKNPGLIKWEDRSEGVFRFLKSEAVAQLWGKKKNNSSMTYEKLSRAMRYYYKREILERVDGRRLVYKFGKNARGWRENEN
To be noted: protein: recombinant; tags: N-terminal GST; dsDNA, one strand shown. The essentials:
as §1

For another test, the target named is SPIB (Homo sapiens, UniProt Q01892 1-262). The conditions noted are these: protein: recombinant; tags: N-terminal GST; dsDNA, one strand shown. The essentials:
as §1

The next test deals with T6, FEV (Homo sapiens, UniProt Q99581 1-238).
T6 sequence: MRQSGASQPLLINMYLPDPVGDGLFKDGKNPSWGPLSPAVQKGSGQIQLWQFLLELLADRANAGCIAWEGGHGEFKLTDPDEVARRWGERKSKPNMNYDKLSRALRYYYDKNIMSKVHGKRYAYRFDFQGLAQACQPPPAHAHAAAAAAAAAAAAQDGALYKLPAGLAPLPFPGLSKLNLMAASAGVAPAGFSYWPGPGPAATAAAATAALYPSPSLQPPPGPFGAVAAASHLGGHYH
To be noted: protein: recombinant; tags: N-terminal GST; dsDNA, one strand shown. The method, boiled down: as §1

Another test addresses ETV5 (Homo sapiens, UniProt P41161 1-510). The conditions noted are these: protein: recombinant; tags: N-terminal GST; dsDNA, one strand shown. The essentials: as §1
A further test deals with HSF1 (Homo sapiens, UniProt Q00613 1-529). To be noted: protein: recombinant; tags: N-terminal GST; chain copies: 3; dsDNA, one strand shown. The method, boiled down:
as §1

The next test has as its target T7, SPIC (Homo sapiens, UniProt Q8N5J4 1-248).
T7 sequence: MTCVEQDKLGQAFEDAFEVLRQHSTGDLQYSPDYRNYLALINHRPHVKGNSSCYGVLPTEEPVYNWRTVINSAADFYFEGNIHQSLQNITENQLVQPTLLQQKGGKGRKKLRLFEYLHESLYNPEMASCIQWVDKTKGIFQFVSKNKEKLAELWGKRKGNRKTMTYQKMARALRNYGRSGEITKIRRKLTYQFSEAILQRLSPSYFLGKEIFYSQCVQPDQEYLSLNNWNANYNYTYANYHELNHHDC
To be noted: protein: recombinant; tags: N-terminal GST; dsDNA, one strand shown. The method, boiled down: as §1

For a further test, the target named is ELF4 (Homo sapiens, UniProt Q99607 1-663). To be noted: protein: recombinant; tags: N-terminal GST; dsDNA, one strand shown. The essentials:
as §1

Another test concerns the target T8, ELK4 (Homo sapiens, UniProt P28324-2 1-405).
T8 sequence: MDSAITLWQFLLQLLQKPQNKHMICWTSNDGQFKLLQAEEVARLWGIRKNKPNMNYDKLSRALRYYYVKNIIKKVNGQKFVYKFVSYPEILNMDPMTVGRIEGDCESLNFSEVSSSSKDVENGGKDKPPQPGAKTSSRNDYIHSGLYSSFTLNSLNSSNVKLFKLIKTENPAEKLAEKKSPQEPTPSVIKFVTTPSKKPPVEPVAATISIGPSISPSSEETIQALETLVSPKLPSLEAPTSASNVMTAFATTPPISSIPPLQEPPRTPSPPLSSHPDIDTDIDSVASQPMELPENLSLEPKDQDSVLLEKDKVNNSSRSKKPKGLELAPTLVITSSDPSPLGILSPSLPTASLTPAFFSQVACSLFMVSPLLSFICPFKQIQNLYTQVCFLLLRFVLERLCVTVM
The conditions noted are these: protein: recombinant; tags: N-terminal GST; dsDNA, one strand shown. The essentials:
as §1

For a further test, the target named is T9, ETV2 (Homo sapiens, UniProt O00321 1-342).
T9 sequence: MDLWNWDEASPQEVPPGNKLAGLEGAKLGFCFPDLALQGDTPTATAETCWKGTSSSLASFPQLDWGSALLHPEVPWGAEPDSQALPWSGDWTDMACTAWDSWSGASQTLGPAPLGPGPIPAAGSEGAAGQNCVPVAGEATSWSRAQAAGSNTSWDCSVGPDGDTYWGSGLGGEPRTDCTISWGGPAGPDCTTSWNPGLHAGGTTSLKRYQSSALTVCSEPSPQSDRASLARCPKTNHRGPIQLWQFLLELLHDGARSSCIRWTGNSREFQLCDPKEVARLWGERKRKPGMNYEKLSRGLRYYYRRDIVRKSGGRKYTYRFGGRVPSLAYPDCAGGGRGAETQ
To be noted: protein: recombinant; tags: N-terminal GST; dsDNA, one strand shown. The method, boiled down:
as §1

In the next test the target is T10, ELF3 (Homo sapiens, UniProt P78545 1-371).
T10 sequence: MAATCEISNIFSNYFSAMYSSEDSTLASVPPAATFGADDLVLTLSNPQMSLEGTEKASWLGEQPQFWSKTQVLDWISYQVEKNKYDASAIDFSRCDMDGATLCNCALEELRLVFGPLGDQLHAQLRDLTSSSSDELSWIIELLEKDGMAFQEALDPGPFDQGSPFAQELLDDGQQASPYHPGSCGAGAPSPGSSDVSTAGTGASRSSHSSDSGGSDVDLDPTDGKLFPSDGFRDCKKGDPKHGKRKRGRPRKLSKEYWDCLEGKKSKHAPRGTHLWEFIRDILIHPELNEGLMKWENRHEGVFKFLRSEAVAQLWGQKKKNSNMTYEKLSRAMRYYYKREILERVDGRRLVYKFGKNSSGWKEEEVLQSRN
The conditions noted are these: protein: recombinant; tags: N-terminal GST; dsDNA, one strand shown. The essentials:
as §1

In the next test the target is CRX (Homo sapiens, UniProt O43186 1-299). To be noted: protein: recombinant; tags: N-terminal GST; dsDNA, one strand shown. The method, boiled down: as §1
The target in a further test is ETV1 (Homo sapiens, UniProt P50549 1-477). To be noted: protein: recombinant; tags: N-terminal GST; dsDNA, one strand shown. The method, boiled down: as §1
Chain of ETV1 (P50549 whole entry): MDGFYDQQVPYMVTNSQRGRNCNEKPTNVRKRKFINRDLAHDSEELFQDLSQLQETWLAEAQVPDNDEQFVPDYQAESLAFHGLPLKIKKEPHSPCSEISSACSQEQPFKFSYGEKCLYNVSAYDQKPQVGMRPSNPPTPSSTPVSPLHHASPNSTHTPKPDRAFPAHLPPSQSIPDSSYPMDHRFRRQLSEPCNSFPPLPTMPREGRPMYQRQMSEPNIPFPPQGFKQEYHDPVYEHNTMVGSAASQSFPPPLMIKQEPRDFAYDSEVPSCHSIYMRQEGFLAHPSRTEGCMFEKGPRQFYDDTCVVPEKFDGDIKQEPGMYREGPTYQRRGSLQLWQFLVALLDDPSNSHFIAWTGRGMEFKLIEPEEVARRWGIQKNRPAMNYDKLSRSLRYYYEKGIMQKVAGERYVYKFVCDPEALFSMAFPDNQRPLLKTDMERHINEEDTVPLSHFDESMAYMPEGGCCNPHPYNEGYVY

Chain of HSF1 (Q00613 whole entry): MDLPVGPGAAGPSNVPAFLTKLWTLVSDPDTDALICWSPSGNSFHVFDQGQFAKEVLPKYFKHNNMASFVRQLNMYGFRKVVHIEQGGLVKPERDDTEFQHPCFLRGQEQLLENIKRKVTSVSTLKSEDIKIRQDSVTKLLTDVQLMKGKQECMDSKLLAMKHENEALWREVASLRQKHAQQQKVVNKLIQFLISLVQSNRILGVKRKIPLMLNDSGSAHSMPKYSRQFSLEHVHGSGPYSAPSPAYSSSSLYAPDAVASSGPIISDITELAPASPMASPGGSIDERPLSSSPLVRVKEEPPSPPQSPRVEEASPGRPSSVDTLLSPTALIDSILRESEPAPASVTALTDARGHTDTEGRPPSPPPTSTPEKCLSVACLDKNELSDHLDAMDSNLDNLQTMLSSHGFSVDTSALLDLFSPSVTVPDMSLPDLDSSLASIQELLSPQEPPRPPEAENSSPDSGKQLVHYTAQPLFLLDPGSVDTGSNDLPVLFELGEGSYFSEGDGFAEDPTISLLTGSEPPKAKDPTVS
Chain of ELF4 (Q99607 whole entry): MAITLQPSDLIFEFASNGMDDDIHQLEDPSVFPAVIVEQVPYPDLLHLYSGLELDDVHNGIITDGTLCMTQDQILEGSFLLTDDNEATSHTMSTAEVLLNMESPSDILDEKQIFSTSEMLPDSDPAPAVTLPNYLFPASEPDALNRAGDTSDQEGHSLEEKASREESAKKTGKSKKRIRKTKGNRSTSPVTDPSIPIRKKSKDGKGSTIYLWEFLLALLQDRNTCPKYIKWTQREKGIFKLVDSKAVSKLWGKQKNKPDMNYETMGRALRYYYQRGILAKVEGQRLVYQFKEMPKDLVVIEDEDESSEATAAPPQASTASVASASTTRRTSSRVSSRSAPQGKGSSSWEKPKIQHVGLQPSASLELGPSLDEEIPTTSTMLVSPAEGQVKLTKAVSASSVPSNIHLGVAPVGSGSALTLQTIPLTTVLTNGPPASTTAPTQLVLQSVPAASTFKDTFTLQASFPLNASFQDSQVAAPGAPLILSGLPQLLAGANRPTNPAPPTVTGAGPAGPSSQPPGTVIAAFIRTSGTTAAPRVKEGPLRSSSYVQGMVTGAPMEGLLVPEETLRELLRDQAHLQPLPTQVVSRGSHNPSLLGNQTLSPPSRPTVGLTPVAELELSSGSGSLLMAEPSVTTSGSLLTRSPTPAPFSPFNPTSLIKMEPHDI
Chain of ELF1 (P32519 whole entry): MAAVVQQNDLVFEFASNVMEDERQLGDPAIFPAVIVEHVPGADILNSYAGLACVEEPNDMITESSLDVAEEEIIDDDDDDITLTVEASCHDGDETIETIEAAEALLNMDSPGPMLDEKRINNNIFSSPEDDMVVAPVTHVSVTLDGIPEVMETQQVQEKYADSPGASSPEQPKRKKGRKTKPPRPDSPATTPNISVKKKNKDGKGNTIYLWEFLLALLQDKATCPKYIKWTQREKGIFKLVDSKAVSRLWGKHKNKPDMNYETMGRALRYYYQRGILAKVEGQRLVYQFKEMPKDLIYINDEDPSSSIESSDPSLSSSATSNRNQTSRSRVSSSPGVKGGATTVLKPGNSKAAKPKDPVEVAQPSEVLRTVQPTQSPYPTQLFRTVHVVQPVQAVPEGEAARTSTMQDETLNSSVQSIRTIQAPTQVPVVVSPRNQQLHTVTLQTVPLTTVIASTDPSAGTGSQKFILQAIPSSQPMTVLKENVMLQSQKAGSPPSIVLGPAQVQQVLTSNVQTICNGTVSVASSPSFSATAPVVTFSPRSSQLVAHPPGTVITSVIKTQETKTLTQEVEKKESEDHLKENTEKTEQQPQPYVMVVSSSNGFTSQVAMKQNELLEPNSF
Chain of SPIB (Q01892 whole entry): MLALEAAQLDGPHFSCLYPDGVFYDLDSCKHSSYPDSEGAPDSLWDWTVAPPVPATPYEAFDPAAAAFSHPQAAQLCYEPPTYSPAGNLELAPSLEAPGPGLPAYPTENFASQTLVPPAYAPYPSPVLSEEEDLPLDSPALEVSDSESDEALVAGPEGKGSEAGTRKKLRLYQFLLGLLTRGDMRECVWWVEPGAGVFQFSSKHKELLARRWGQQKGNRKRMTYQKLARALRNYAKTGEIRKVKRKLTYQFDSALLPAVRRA
Chain of ETV5 (P41161 whole entry): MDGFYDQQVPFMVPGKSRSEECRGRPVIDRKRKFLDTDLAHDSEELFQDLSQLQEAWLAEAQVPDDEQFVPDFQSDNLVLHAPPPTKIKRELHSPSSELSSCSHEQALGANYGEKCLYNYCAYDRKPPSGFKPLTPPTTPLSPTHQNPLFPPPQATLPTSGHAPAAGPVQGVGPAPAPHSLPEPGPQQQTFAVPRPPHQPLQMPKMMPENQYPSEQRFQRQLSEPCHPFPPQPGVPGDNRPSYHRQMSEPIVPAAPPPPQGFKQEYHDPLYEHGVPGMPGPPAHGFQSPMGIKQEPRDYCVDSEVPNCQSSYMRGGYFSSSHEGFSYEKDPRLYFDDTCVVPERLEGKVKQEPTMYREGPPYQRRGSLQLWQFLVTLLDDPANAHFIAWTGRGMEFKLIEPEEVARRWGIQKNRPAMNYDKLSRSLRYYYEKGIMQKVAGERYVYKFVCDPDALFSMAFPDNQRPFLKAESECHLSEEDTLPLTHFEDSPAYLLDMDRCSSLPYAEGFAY
Chain of CRX (O43186 whole entry): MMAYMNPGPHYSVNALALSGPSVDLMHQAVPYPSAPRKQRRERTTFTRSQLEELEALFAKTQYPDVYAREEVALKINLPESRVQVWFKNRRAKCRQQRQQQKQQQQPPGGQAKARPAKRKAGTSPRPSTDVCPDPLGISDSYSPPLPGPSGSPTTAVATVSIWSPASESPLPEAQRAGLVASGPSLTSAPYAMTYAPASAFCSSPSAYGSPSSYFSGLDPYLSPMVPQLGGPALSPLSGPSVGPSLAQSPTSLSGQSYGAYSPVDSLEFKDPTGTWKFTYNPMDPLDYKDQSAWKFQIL

Turning to TTGAGC, the binding signal with FLI1 is 1.22 fold enrichment (6-mer frequency, TF over GST control); in the test with ELK1, 1.01 fold enrichment (6-mer frequency, TF over GST control); with GABPA, 1.17 fold enrichment (6-mer frequency, TF over GST control); with ERG, 1.12 fold enrichment (6-mer frequency, TF over GST control); with ELF1 it was 1.02 fold enrichment (6-mer frequency, TF over GST control); with EHF it was 1.06 fold enrichment (6-mer frequency, TF over GST control). For the same sequence, the binding signal is 1.11 fold enrichment (6-mer frequency, TF over GST control) with SPIB; 1 fold enrichment (6-mer frequency, TF over GST control) with FEV; 1.03 fold enrichment (6-mer frequency, TF over GST control) with ETV5; 1.03 fold enrichment (6-mer frequency, TF over GST control) with HSF1; 1.18 fold enrichment (6-mer frequency, TF over GST control) with SPIC; 1.06 fold enrichment (6-mer frequency, TF over GST control) with ELF4. Moreover, the binding signal in the test with ELK4 is 1.04 fold enrichment (6-mer frequency, TF over GST control); with ETV2, 1.07 fold enrichment (6-mer frequency, TF over GST control); with ELF3, 1.13 fold enrichment (6-mer frequency, TF over GST control); with CRX it was 1.28 fold enrichment (6-mer frequency, TF over GST control); in the test with ETV1, 1.1 fold enrichment (6-mer frequency, TF over GST control).

The record behind these values is article PMC7862700, “An all-to-all approach to the identification of sequence-specific readers for epigenetic DNA modifications on cytosine”.
